Reference: PubChem BioAssay (Tox21)
Records with an inconclusive call do not appear. A number with no mark means an inactive call. The call rests on the fitted dose curve.

Experiment: qHTS assay to identify small molecule agonists of the AP-1 signaling pathway - cell viability counter screen (AID 1159525); further: nearly all actives have a fitted effect of over 55% in size
Settings: ME-180 AP-1-bla cells viability, ATP luminescence, 5 h; series mostly up to 76.8 µM; viability change, negative = cytotoxic: at the top concentration
Method in brief: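 AP-1-bla ME-180 cells in Opti-MEM with 0.5% dialyzed FBS, compound exposure 5 h at 37 C in 15-point titration. Viability read in the same wells as ATP content by CellTiter-Glo luminescence, normalised to tetra-n-octylammonium bromide and DMSO controls.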

First: CC(=O)c1ccc2ccccc2c1
Second: CCOC(=O)c1ccccc1
The “viability change, negative = cytotoxic” value of the first is higher: 7.08% for the first, -0.996% for the second.

First: CC(CC=O)CC(C)(C)C (stereo not drawn)
Second: CCC(C)(CCCC(C)C)OC(C)=O (stereo not drawn)
The “viability change, negative = cytotoxic” value of the first is lower: -24.1% for the first, 3.9% for the second.

First: CC1=CCC(O)(C(C)C)CC1 (stereo not drawn)
Second: CC12CCC(C(=O)C1=O)C2(C)C (stereo not drawn)
The “viability change, negative = cytotoxic” value of the first is higher: 7.2% for the first, -0.255% for the second.

Going from `CC1CCC(CO)CC1` (stereo not drawn) to `CCCOC(=O)CC`, the “viability change, negative = cytotoxic” value falls from 0.0458% to -0.23%.

Going from `Nc1ccn([C@@H]2O[C@H](CO)[C@@H](O)C2O)c(=O)n1` (stereo partly drawn) to `O=C(O)CNC(=O)c1ccc(CO)o1`, the “viability change, negative = cytotoxic” value falls from -1.31% to -2.07%.

First: O=C1NC(=O)C2CC=CCC12 (stereo not drawn)
Second: CCCCOC(=O)CCC(C)=O
The “viability change, negative = cytotoxic” value of the first is lower: -0.376% for the first, 2.47% for the second.

Compared with `CN(C)CCCCCCN(C)C`, `CN(C)CCN(C)CCN(C)C` is lower in “viability change, negative = cytotoxic” value: 6.94% for the first, 0.773% for the second.

Compared with `C=C(C)C(=O)OCCOCCOCCOCCOC(=O)C(=C)C`, `CCCCN(CCC(=O)OCC)C(C)=O` is lower in “viability change, negative = cytotoxic” value: 2.14% for the first, 1.03% for the second.

With `OCCc1ccccn1` the “viability change, negative = cytotoxic” value was -3.01%.

First: O=[N+]([O-])c1cncn1CCN1CCOCC1
Second: CCOc1c(N2CCOCC2)cnn(C)c1=O
The “viability change, negative = cytotoxic” value of the first is lower: -1.02% [at 35.3 µM] for the first, 1.5% [at 35.3 µM] for the second.

Going from `CN(C)[C@@H]1C(=O)C(C(=O)NCN2CCCC2)=C(O)[C@@]2(O)C(=O)C3=C(O)c4c(O)cccc4[C@@](C)(O)C3C[C@@H]12` (stereo partly drawn) to `Cc1cccc(C)c1NC(=O)CC12CCCN1CCC2`, the “viability change, negative = cytotoxic” value rises from -5.64% [at 35.3 µM] to 0.087% [at 35.3 µM].

Compared with `C[C@H]1[C@H](NC(=O)/C(=N/OC(C)(C)C(=O)O)c2csc(N)n2)C(=O)N1S(=O)(=O)O` (stereo in doubt), `CC(=O)N1C[C@H](O)C[C@H]1C(=O)O` is higher in “viability change, negative = cytotoxic” value: 0.508% [at 35.3 µM] for the first, 7.21% [at 35.3 µM] for the second.

Compared with `O=C(O)CNC(=O)c1ccccc1`, `Cc1c(N)c(=O)n(-c2ccccc2)n1C` is higher in “viability change, negative = cytotoxic” value: 0.155% [at 35.3 µM] for the first, 0.262% [at 35.3 µM] for the second.

Compared with `CC1(C)OC[C@@H](COC(=O)CCc2ccc(OC[C@@H](O)CNCCNC(=O)N3CCOCC3)cc2)O1`, `C[N+]1(C)[C@@H]2CC(OC(=O)[C@H](CO)c3ccccc3)C[C@H]1[C@@H]1O[C@@H]12` (stereo partly drawn) is higher in “viability change, negative = cytotoxic” value: -0.026% [at 35.3 µM] for the first, 0.143% [at 35.3 µM] for the second.

Compared with `O=C(CO)[C@@H](O)[C@H](O)[C@@H](O)CO`, `O=C(O)Cc1csc(-c2ccc(Cl)cc2)n1` is higher in “viability change, negative = cytotoxic” value: 0.0553% [at 35.3 µM] for the first, 2.44% [at 35.3 µM] for the second.

For `CC/C=C\CCOC(C)OCC` (stereo not drawn), the “viability change, negative = cytotoxic” value was -3.16% [at 35.3 µM].

`CCCCN1C=CN(C)C1` gave a viability change, negative = cytotoxic of 3.01% [at 15.8 µM].

Experiment: qHTS assay to identify small molecule agonists of the AP-1 signaling pathway (AID 1159526); further: on the % scale 0 is the no-effect control and ±100 the full control effect
Settings: ME-180 (cervical carcinoma) AP-1-bla reporter, beta-lactamase FRET ratio, 5 h; series mostly up to 76.8 µM; activation: at the top concentration

First: CC(=O)c1ccc2ccccc2c1
Second: CC(C)c1ccc2ncccc2c1
The “activation” value of the first is higher: 8.18% for the first, 1.38% for the second.

Going from `C1CCC2(CCCCO2)OC1` to `CC1=CCC(O)(C(C)C)CC1` (stereo not drawn), the “activation” value rises from -1.94% to 0.734%.

Compared with `CC(CC=O)CC(C)(C)C` (stereo not drawn), `CCC(C)(CCCC(C)C)OC(C)=O` (stereo not drawn) is higher in “activation” value: -0.629% for the first, 0.425% for the second.

Compared with `Cc1ncc([C@@H](CCCCCCc2ccc3c(n2)NCCC3)CC(=O)O)cn1`, `CCCCOC(=O)CCC(C)=O` is higher in “activation” value: -15.1% for the first, -0.283% for the second.

Going from `[Ca+2]` to `CCN1C=CN(C)C1C` (stereo not drawn), the “activation” value falls from -2.32% to -10.1%.

Compared with `CC1CCC(CO)CC1` (stereo not drawn), `Nc1ccn([C@@H]2O[C@H](CO)[C@@H](O)C2O)c(=O)n1` (stereo partly drawn) is higher in “activation” value: -5.74% for the first, -4.49% for the second.

In the case of `O=C1NC(=O)C2CC=CCC12` (stereo not drawn), the “activation” value is reported as 1.85%.

Going from `O=[N+]([O-])c1cncn1CCN1CCOCC1` to `CCOc1c(N2CCOCC2)cnn(C)c1=O`, the “activation” value rises from -8.54% [at 35.3 µM] to -7.37% [at 35.3 µM].

Going from `CN(C)[C@@H]1C(=O)C(C(=O)NCN2CCCC2)=C(O)[C@@]2(O)C(=O)C3=C(O)c4c(O)cccc4[C@@](C)(O)C3C[C@@H]12` (stereo partly drawn) to `Cc1cccc(C)c1NC(=O)CC12CCCN1CCC2`, the “activation” value falls from 5.96% [at 35.3 µM] to 4.65% [at 35.3 µM].

First: C[C@H]1[C@H](NC(=O)/C(=N/OC(C)(C)C(=O)O)c2csc(N)n2)C(=O)N1S(=O)(=O)O (stereo in doubt)
Second: CC1(C)OC[C@@H](COC(=O)CCc2ccc(OC[C@@H](O)CNCCNC(=O)N3CCOCC3)cc2)O1
The “activation” value of the first is higher: -1.25% [at 35.3 µM] for the first, -1.56% [at 35.3 µM] for the second.

Compared with `O=C(O)CNC(=O)c1ccccc1`, `C[N+]1(C)[C@@H]2CC(OC(=O)[C@H](CO)c3ccccc3)C[C@H]1[C@@H]1O[C@@H]12` (stereo partly drawn) is lower in “activation” value: -0.553% [at 35.3 µM] for the first, -2.82% [at 35.3 µM] for the second.

Work on `CCCCN1C=CN(C)C1` yielded an activation of -8.87% [at 15.8 µM].
